Laboratory results reported in PubChem BioAssay (NCI).
About 79,000 compounds went through this panel and 15% of them were active in at least one assay; those are over-represented in the sample as a whole. Unmarked numbers belong to inactive results. Activity calls are given as the source filed them. Rule as the data show it: active = growth inhibition above about 70%; inactive = the rest.

Tests used:
[1] = NCI Yeast Anticancer Drug Screen. Data for the rad50 strain (AID 155);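 also: 0% = growth of vehicle-only cultures of the same strain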; settings: S. cerevisiae rad50 strain growth inhibition; at 50.0 µM; stronger effect = higher value
In short: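 Compounds were tested on a yeast strain with an engineered DNA damage repair alteration; the reported value is growth inhibition normalised to vehicle treatment.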

[2] = NCI Yeast Anticancer Drug Screen. Data for the mec2-1 strain (AID 157); settings: S. cerevisiae mec2-1 strain, at 50.0 µM, stronger effect = higher value
In short: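 Yeast mec2-1 mutant treated with compound. Readout: growth inhibition vs vehicle controls.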

[3] = NCI Yeast Anticancer Drug Screen. Data for the sgs1 mgt1 strain (AID 161);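 also: 0% = growth of cultures given vehicle only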; settings: S. cerevisiae sgs1 mgt1 strain, at 50.0 µM, stronger effect = higher value
In short: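 Read-out: growth inhibition vs vehicle controls. Cells: mutant yeast strain deficient in DNA damage repair.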

[4] = NCI Yeast Anticancer Drug Screen. Data for the cln2 rad14 strain (AID 165);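 also: 0% = growth equal to vehicle treated cultures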; settings: S. cerevisiae cln2 rad14 strain, at 50.0 µM, stronger effect = higher value
In short: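 cln2 rad14 yeast strain; compound exposure; growth inhibition read vs vehicle controls.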

[5] = NCI Yeast Anticancer Drug Screen. Data for the bub3 strain (AID 167); settings: S. cerevisiae bub3 mutant strain, at 50.0 µM, stronger effect = higher value
In short: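 Growth of a checkpoint-deficient yeast mutant is measured after compound exposure. Values represent inhibition relative to vehicle.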

[6] = NCI Yeast Anticancer Drug Screen. Data for the mlh1 rad18 strain (AID 175); settings: S. cerevisiae mlh1 rad18 strain growth inhibition; at 50.0 µM; stronger effect = higher value
In short: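 Yeast w/ defined DNA-repair lesions; compound exposure; growth vs vehicle controls → % inhibition.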

NC(Cc1ccccc1)C(=O)NCC(=O)Oc1ccc([N+](=O)[O-])cc1 (stereo unspecified)
growth inhibition [1]: 36.5%
growth inhibition [2]: 20.4%
growth inhibition [3]: 20.1%
growth inhibition [4]: 18.1%
growth inhibition [5]: 2.35%
growth inhibition [6]: 23.1%

O=c1[nH]nc(-c2ccccc2)n1/N=C\c1ccccc1
growth inhibition [1]: -33.1%
growth inhibition [2]: -10.3%
growth inhibition [3]: -15.6%
growth inhibition [4]: -26.1%
growth inhibition [5]: 6.15%
growth inhibition [6]: -26%

CC(C)(C)OC(=O)NC(CSCc1ccc(C(=O)c2ccccc2)cc1)C(=O)O (stereo unspecified)
growth inhibition [1]: -23.9%
growth inhibition [2]: -28.1%
growth inhibition [3]: -15.3%
growth inhibition [4]: 10.6%
growth inhibition [5]: -12.8%
growth inhibition [6]: -2.3%

CC(CC[C@@H](O)C(C)(C)O)C1[C@@H](O)CC2(C)C3CC(O)C4C(C)(C)[C@@H](OC5OC(CO)C(O)C(O)C5O)CC[C@@]45C[C@@]35CC[C@]12C (stereo partly specified)
growth inhibition [1]: -14.9%
growth inhibition [2]: 2.65%
growth inhibition [3]: 0.15%
growth inhibition [4]: -30.2%
growth inhibition [5]: -5.9%
growth inhibition [6]: -28.1%

O=C1c2cc3c(cc2CC12Cc1cc4c(cc1C2=O)CCCC4)CCCC3
growth inhibition [1]: -42.1%
growth inhibition [2]: -14.2%
growth inhibition [3]: -22.3%
growth inhibition [4]: -16.8%
growth inhibition [5]: -4.25%
growth inhibition [6]: -37.1%

CC(C)=CCCc1ccc2c(c1)C(=O)c1cc3c(cc1C2=O)OCO3
growth inhibition [1]: -13.9%
growth inhibition [2]: 15.1%
growth inhibition [3]: 21.1%
growth inhibition [4]: 9.6%
growth inhibition [5]: 10.6%
growth inhibition [6]: -2.1%

COC(=O)c1cc(C)ncc1C#N
growth inhibition [1]: 0.45%
growth inhibition [2]: 1.15%
growth inhibition [3]: -4.7%
growth inhibition [4]: 0.3%
growth inhibition [5]: 2.95%
growth inhibition [6]: 8%

O=[N+]([O-])c1cccc(-c2csc(N=Nc3c(O)[nH]c4ccccc34)n2)c1
growth inhibition [1]: -29.6%
growth inhibition [2]: -8.9%
growth inhibition [3]: -0.3%
growth inhibition [4]: -12.9%
growth inhibition [5]: 14.2%
growth inhibition [6]: 13.3%

CC(=O)OCc1nc2ncnc(N)c2[nH]1
growth inhibition [1]: 0.5%
growth inhibition [2]: -5.65%
growth inhibition [3]: -11.4%
growth inhibition [4]: -52.4%
growth inhibition [5]: -3.4%
growth inhibition [6]: -4.9%

O=C(N/N=C\c1cccc(O)c1)c1ccncc1
growth inhibition [1]: 1.75%
growth inhibition [2]: 11.9%
growth inhibition [3]: -37.5%
growth inhibition [4]: -19.4%
growth inhibition [5]: 3%
growth inhibition [6]: -1.05%

O=C(Nc1ccc(Cl)cc1C(=O)O)c1ccc([N+](=O)[O-])cc1
growth inhibition [1]: 23.1%
growth inhibition [2]: 18.2%
growth inhibition [3]: 26.7%
growth inhibition [4]: 38.8%
growth inhibition [5]: 23.9%
growth inhibition [6]: 53.2%

COC1=CC(=O)c2ccccc2C1(CCC=C(C)C)C1=NC(C)(C)CO1 (stereo unspecified)
growth inhibition [1]: -27%
growth inhibition [2]: -11.6%
growth inhibition [3]: 7.75%
growth inhibition [4]: 5.65%
growth inhibition [5]: -8.6%
growth inhibition [6]: -11.6%

N#CCCN(CCC#N)c1ccc(/C=C2\N=C(c3cc([N+](=O)[O-])ccc3Cl)N(S(=O)(=O)c3ccccc3)C2=O)cc1
growth inhibition [1]: 23.2%
growth inhibition [2]: 16.3%
growth inhibition [3]: 3.5%
growth inhibition [4]: -47.4%
growth inhibition [5]: -1.35%
growth inhibition [6]: 28.1%

Cc1ccc2ccc(-c3cc4ccccc4s3)nc2c1
growth inhibition [1]: -12.2%
growth inhibition [2]: -9.75%
growth inhibition [3]: -1.5%
growth inhibition [4]: -81.8%
growth inhibition [5]: -9.5%
growth inhibition [6]: -6.1%

CC(C)(C)c1ccc(OCCCl)c(Cl)c1
growth inhibition [1]: 2.35%
growth inhibition [2]: -2.45%
growth inhibition [3]: 33.7%
growth inhibition [4]: -41.9%
growth inhibition [5]: 0.75%
growth inhibition [6]: 6.3%

CN(C)C(=O)Sc1ccc([N+](=O)[O-])cc1Cl
growth inhibition [1]: 15.4%
growth inhibition [2]: 4.6%
growth inhibition [3]: 5.7%
growth inhibition [4]: 14.6%
growth inhibition [5]: -4.3%
growth inhibition [6]: 16.8%

CS/C(c1ccccc1)=[N+](\[O-])Cc1ccccc1
growth inhibition [1]: 17.6%
growth inhibition [2]: 9%
growth inhibition [3]: -7.1%
growth inhibition [4]: 8.5%
growth inhibition [5]: -0.75%
growth inhibition [6]: 3.15%

CC1OC(n2ccc(=O)[nH]c2=O)C=C(OC(=O)c2ccccc2)C1=O (stereo unspecified)
growth inhibition [1]: 12.2%
growth inhibition [2]: -12.2%
growth inhibition [3]: -11.4%
growth inhibition [4]: -7%
growth inhibition [5]: -9.55%
growth inhibition [6]: 3.4%

O=C(N/C=C(/c1ccccc1)S(=O)Cc1ccccc1)Nc1ccccc1Cl (stereo unspecified)
growth inhibition [1]: -8.45%
growth inhibition [2]: -27.6%
growth inhibition [3]: 0.85%
growth inhibition [4]: -15.2%
growth inhibition [5]: -9.7%
growth inhibition [6]: -24.9%

Clc1ccc(-c2csc3nc(-c4cccs4)nn23)cc1
growth inhibition [1]: -0.05%
growth inhibition [2]: -16.6%
growth inhibition [3]: 16.6%
growth inhibition [4]: 1.65%
growth inhibition [5]: -6.95%
growth inhibition [6]: -5.3%

O=C(O)c1nccc2c(O)cccc12
growth inhibition [1]: -5.75%
growth inhibition [2]: -4.45%
growth inhibition [3]: -16.1%
growth inhibition [4]: -19.6%
growth inhibition [5]: -23.9%
growth inhibition [6]: 3.3%

Cc1ccc(C(=O)C2=CN=C3C(=O)N(c4ccccc4)N(C)C3(C)C2=N)cc1 (stereo unspecified)
growth inhibition [1]: -4.65%
growth inhibition [2]: 36.7%
growth inhibition [3]: 11.2%
growth inhibition [4]: 1.1%
growth inhibition [5]: 4.9%
growth inhibition [6]: 36.1%

CCCCCCCCCCCCCCCC1=NN(c2ccc([N+](=O)[O-])cc2)C(=O)C1
growth inhibition [1]: 14.9%
growth inhibition [2]: -3.8%
growth inhibition [3]: -25.8%
growth inhibition [4]: -8.4%
growth inhibition [5]: 1.3%
growth inhibition [6]: 0.75%

O=C1C(Br)=CC(Br)=C/C1=N/Br
growth inhibition [1]: 70.6% (active)
growth inhibition [2]: 61.5%
growth inhibition [3]: 85.2% (active)
growth inhibition [4]: 61.1%
growth inhibition [5]: 70% (active)
growth inhibition [6]: 78.5% (active)

CN1CCc2ccccc2C1Cc1cc(OCc2ccccc2)ccc1N (stereo unspecified)
growth inhibition [1]: 36.2%
growth inhibition [2]: 1.25%
growth inhibition [3]: 23.6%
growth inhibition [4]: 30.6%
growth inhibition [5]: 14.8%
growth inhibition [6]: 22.1%

COc1ccc(-c2c3c(n(C4OC(COC(C)=O)C(OC(C)=O)C(OC(C)=O)C4OC(C)=O)c(=S)c2C#N)CC(C)(C)CC3=O)cc1 (stereo unspecified)
growth inhibition [1]: -2.05%
growth inhibition [2]: -0.8%
growth inhibition [3]: 10.8%
growth inhibition [4]: -9.35%
growth inhibition [5]: -0.05%
growth inhibition [6]: 8.9%

Cc1occ(Br)c(=O)c1O
growth inhibition [1]: 12.9%
growth inhibition [2]: 12.3%
growth inhibition [3]: 17.5%
growth inhibition [4]: 25.8%
growth inhibition [5]: -0.85%
growth inhibition [6]: 15.2%

CC1C(=O)OC2CC[N+]3(C(=O)C(F)(F)F)CC4OC4(COC(=O)C(C)(O)C1(C)O)C23 (stereo unspecified)
growth inhibition [1]: -13.2%
growth inhibition [2]: -32%
growth inhibition [3]: -12.8%
growth inhibition [4]: 2.2%
growth inhibition [5]: 0.65%
growth inhibition [6]: -8.9%

O=C(O)c1c(Cl)ccc(F)c1Cl
growth inhibition [1]: 9.45%
growth inhibition [2]: 1.2%
growth inhibition [3]: 4.5%
growth inhibition [4]: -11.9%
growth inhibition [5]: 11.3%
growth inhibition [6]: 8.35%

Cc1ccc(CNC(=O)Nc2c(C)cccc2C)cc1C
growth inhibition [1]: 8.8%
growth inhibition [2]: 2.55%
growth inhibition [3]: 9.75%
growth inhibition [4]: -6.3%
growth inhibition [5]: 14.4%
growth inhibition [6]: 3.45%

Cc1noc2c1NC(=O)OCC2
growth inhibition [1]: 2.9%
growth inhibition [2]: 1.45%
growth inhibition [3]: -3.85%
growth inhibition [4]: -2%
growth inhibition [5]: 10.6%
growth inhibition [6]: -15.1%

CC(=O)NNc1nc(C)c(C(/C=C/c2ccc(NC(C)=O)cc2)=N/NS(=O)(=O)c2ccc(C)cc2)s1
growth inhibition [1]: -6.75%
growth inhibition [2]: -23.8%
growth inhibition [3]: 3.15%
growth inhibition [4]: -6.2%
growth inhibition [5]: 6.35%
growth inhibition [6]: -21.4%

NC(N)=NC(N)=Nc1ccc2ccccc2c1
growth inhibition [1]: 58.4%
growth inhibition [2]: 12.3%
growth inhibition [3]: 17%
growth inhibition [4]: 20.3%
growth inhibition [5]: 8.6%
growth inhibition [6]: 22.6%

COc1c(C)c(C)c(OC(C)=O)c(C)c1COC(C)=O
growth inhibition [1]: 53.9%
growth inhibition [2]: 23.8%
growth inhibition [3]: 33.2%
growth inhibition [4]: 25.6%
growth inhibition [5]: 42.9%
growth inhibition [6]: 64.7%

COc1cccc2cc(C(C)=O)c(=O)oc12
growth inhibition [1]: 8.65%
growth inhibition [2]: -5.35%
growth inhibition [3]: 1.6%
growth inhibition [4]: 3%
growth inhibition [5]: 9.05%
growth inhibition [6]: 2.85%

O=[N+]([O-])Cc1ccc(Cl)cc1
growth inhibition [1]: 4.6%
growth inhibition [2]: 18.4%
growth inhibition [3]: 13.1%
growth inhibition [4]: -33%
growth inhibition [5]: -19.7%
growth inhibition [6]: 15.6%

O=C1NN=C(C(O)c2ccccc2)C1(O)c1ccccc1 (stereo unspecified)
growth inhibition [1]: 8.3%
growth inhibition [2]: -6.25%
growth inhibition [3]: -0.65%
growth inhibition [4]: 0.2%
growth inhibition [5]: 2.5%
growth inhibition [6]: 17.8%

COC(=O)c1ccccc1C(=O)O
growth inhibition [1]: 17.1%
growth inhibition [2]: 4.05%
growth inhibition [3]: 11.6%
growth inhibition [4]: -10.1%
growth inhibition [5]: 3.4%
growth inhibition [6]: 23.2%

C=C1CC[C@H]2C(C)=CC[C@@H]3[C@H](OC(=O)[C@H]3COC)[C@@H]12
growth inhibition [1]: 3.6%
growth inhibition [2]: -39%
growth inhibition [3]: -11.5%
growth inhibition [4]: 5.4%
growth inhibition [5]: -18.6%
growth inhibition [6]: -11.4%

CC(C)(C)NCC(CN1CCOCC1)C(=O)c1ccccc1 (stereo unspecified)
growth inhibition [1]: 48.5%
growth inhibition [2]: 70.1% (active)
growth inhibition [3]: 57%
growth inhibition [4]: 52.6%
growth inhibition [5]: 74.2% (active)
growth inhibition [6]: 90.2% (active)

CN(C)CCSc1n[nH]c(=O)[nH]c1=O
growth inhibition [1]: 2.4%
growth inhibition [2]: -6.35%
growth inhibition [3]: -7.35%
growth inhibition [4]: -23.4%
growth inhibition [5]: -16.1%
growth inhibition [6]: -3.45%
